Each structure is given as a SMILES string. Active and inactive are the calls of the source.

The nature of one assay: changes in parasitized red cell lysis, either direction – P. falciparum Indochina, OD700, 3 h, PSAC antagonist project, primary screen (AID 1156). To be noted: P. falciparum-infected erythrocytes, osmotic lysis, higher = more signal, called active from +8 up or from −8 down.
As to `C=C(CCCC)/C(=C/C[C@H](OC(C)=O)c1cccc(OCCO)c1)c1cc(C(=O)OC)ccc1OC`, the z-score is 2.43 (inactive).

With `C=CCNC(=O)[C@H]1[C@@H]2C(=O)O[C@@H](c3ccccc3)[C@@H](c3ccccc3)N2[C@@H](c2ccccc2OCCO)[C@]12C(=O)N(C(=O)OCCOC)c1ccccc12`, the z-score was -0.337 (inactive).

In the case of `O=C1OCCC/C=C\[C@H]2OC34C=CCN(Cc5ccccc5)C(=O)[C@H]3N(CCCCCO)C(=O)[C@@H]4C12` (stereo partly drawn), the z-score is -0.123 (inactive).

Consider `CC(C)(C)OC(=O)CC[C@]1(C(=O)N2CCOCC2)N=C(c2ccc(OCCCO)cc2)O[C@H]1c1ccccc1CN=[N+]=[N-]`, for which the z-score is 1.05 (inactive).

`CCCC=C(CCC)[C@@H](NC(=O)c1ccco1)c1ccc(C(=O)OC)cc1`: the z-score was 0.893 (inactive).

With `COC(=O)c1c(CC[C@@H](CO)NC(=O)N[C@@H](Cc2ccccc2)Cn2cc(-c3cncn3C)nn2)oc(C(C)=O)c1C(=O)OC`, the z-score was 1.29 (inactive).

As for `COC(=O)[C@@]1(Cc2ccc(OC)cc2)[C@H]2c3cc(C(=O)N(C)C)n(Cc4ccsc4Br)c3C[C@H]2CN1C(=O)c1ccccc1`, the z-score was 0.57 (inactive).

In the case of `C=CCC(OC(C)=O)[C@@H]1[C@@H](N(Cc2ccc(-c3ccccc3)cc2)C(=O)c2ccc(-c3ccccc3)cc2)c2cc(OCCCO)ccc2N1C(=O)c1ccc2ccccc2n1` (stereo partly drawn), the z-score is -0.452 (inactive).

As to `O=C1c2ccccc2[C@](Cc2ccccc2I)(C(=O)O)[C@H](c2ccc(CO)cc2)N1Cc1ccccc1`, the z-score was -0.144 (inactive).

`COCC(=C=CC[C@@H](O)c1cccc(OCCO)c1)C[C@@H](O)COCc1ccccc1`: the z-score is 1.08 (inactive).

On to `C[N+](C)(C)CCCCCCNC(=O)[C@@H]1C[C@@H]2C(=O)N[C@@H](Cc3ccccc3)C(=O)N2[C@@H]1c1ccc(O)cc1`, for which the z-score was -0.406 (inactive).

For `COCCOC(=O)N1C(=O)[C@@]2(c3ccccc31)[C@H](c1ccc(OCCO)cc1)N1[C@H](c3ccccc3)[C@H](c3ccccc3)OC(=O)[C@H]1[C@@H]2C(=O)N1CCN(c2ncccn2)CC1`, the z-score is 1.4 (inactive).

Consider `COCCOC(=O)N1C(=O)[C@@]2(c3cc(C#CCCO)ccc31)[C@H](c1ccccc1OCCO)N1[C@H](c3ccccc3)[C@H](c3ccccc3)OC(=O)[C@H]1[C@@H]2C(=O)N1CCc2cc(OC)c(OC)cc2C1`, for which the z-score was 0.276 (inactive).

As for `C=CCC(OC(C)=O)[C@@H]1[C@@H](N(Cc2cc3ccccc3o2)C(=O)Cc2ccc(OC)cc2)c2cc(OCCCO)ccc2N1C(=O)Cc1ccc(OC)cc1` (stereo partly drawn), the z-score was 1.23 (inactive).

With `CC(C)C[C@H]1NC(=O)[C@@]23C(=O)N[C@@H](Cc4ccccc4)C2[C@H](C)[C@@]2(C)O[C@H]2C3/C=C/C/C=C\CNC(=O)[C@@H]2CCCN2C1=O` (stereo partly drawn), the z-score was -0.875 (inactive).

As to `COCCOC(=O)N1C(=O)[C@@]2(c3cc(C#CCC(C(=O)OC)C(=O)OC)ccc31)[C@H](c1ccc(OCCO)cc1)N1[C@H](c3ccccc3)[C@H](c3ccccc3)OC(=O)[C@H]1[C@@H]2C(=O)N1CCCCCCC1`, the z-score was 1.04 (inactive).

Consider `COCC(=C=CC[C@@H](O)c1ccc(OCCO)cc1)C[C@@H](O)COCc1ccccc1`, for which the z-score is 0.766 (inactive).

Turning to `COC(=O)[C@@H]1N=C(c2ccc(OCCCO)cc2)O[C@@H]1c1ccccc1CN=[N+]=[N-]`, the z-score was -0.5 (inactive).

In the case of `C=C(COC)C(=O)CC[C@@H](OC(C)=O)c1ccc(OCCO)cc1`, the z-score was 0.133 (inactive).

Consider `O=C(NCCO)C1=C[C@H](Oc2ccccc2I)[C@@H](O)[C@H](NCc2ccc(F)cc2)C1`, for which the z-score was 1.33 (inactive).

Take `O=C1O[C@@H](c2ccccc2)[C@@H](c2ccccc2)N2[C@@H](c3ccc(OCCO)cc3)[C@]3(C(=O)Nc4ccc(C#CCCO)cc43)[C@@H](C(=O)Nc3nc4ccccc4s3)[C@H]12`: the z-score was -1.53 (inactive).

Consider `NCCCC[C@@H]1NC(=O)[C@H]2C[C@@H](C(=O)O)[C@@H](c3cccc(OCCO)c3)N2C1=O`, for which the z-score is 0.452 (inactive).

`COCCOC(=O)N1C(=O)[C@@]2(c3cc(C#CCCO)ccc31)[C@H](C(=O)N1CCc3cc(OC)c(OC)cc3C1)[C@H]1C(=O)O[C@H](c3ccccc3)[C@H](c3ccccc3)N1[C@@H]2c1ccccc1OCCO`: the z-score was 1.6 (inactive).

For the compound `COC(=O)[C@@]1(Cc2ccccc2)[C@@H]2[C@@H](CC(=O)[C@H]2CC(=O)C(=O)N(C)C)CN1C(=O)c1ccccc1`, the z-score was 0.0132 (inactive).

For `O=C1O[C@H](c2ccccc2)[C@H](c2ccccc2)N2[C@H]1[C@@H](C(=O)N1CCN(c3ncccn3)CC1)[C@]1(C(=O)Nc3ccccc31)[C@H]2c1ccc(O)cc1`, the z-score is -0.236 (inactive).

Turning to `CCOC(=O)C1=CC[C@@H](c2ccccc2Cl)N(S(=O)(=O)c2ccc(C)cc2)[C@H]1c1cccc(OC)c1`, the z-score is 0.106 (inactive).

The next assay is described as follows: plasmodial surface anion channel blockers, osmotic lysis – cell-based, P. falciparum Indochina, OD700, 18 h, primary screen (AID 1157). To be noted: P. falciparum Indochina infected erythrocytes, osmotic lysis OD700, 18 h; higher = more signal, called active from +8 up or from −8 down.
As to `Cc1ccccc1C(O)C1C=CC2C(=O)N(c3ccccc3)C(=O)C2N1Nc1ccccc1F` (stereo not drawn), the z-score was 1.1 (inactive).

Take `COC(=O)[C@@]1(CCS(=O)(=O)c2ccccc2)N=C(c2ccc(OCCCO)cc2)O[C@H]1c1ccccc1N=[N+]=[N-]`: the z-score is 3.42 (inactive).

On to `C=C(CCCC)C(=O)CC[C@H](OC(=O)c1cccnc1)c1ccc(CO)o1`, for which the z-score was 0.038 (inactive).

With `COCCOC(=O)N1C(=O)[C@@]2(c3cc(C#CC4(O)CCCCCC4)ccc31)[C@H](c1ccc(OCCO)cc1)N1[C@H](c3ccccc3)[C@H](c3ccccc3)OC(=O)[C@H]1[C@@H]2C(N)=O`, the z-score was 0.999 (inactive).

For the compound `CN(C)C(=O)[C@]1(Cc2ccccc2)N=C(c2ccc(OCCCO)cc2)O[C@@H]1c1ccccc1`, the z-score was 2.51 (inactive).

Regarding `COc1ccc(C#Cc2ccc3c(c2)[C@]2(C(=O)N3)[C@H](C(=O)Nc3nc4ccccc4s3)[C@H]3C(=O)O[C@H](c4ccccc4)[C@H](c4ccccc4)N3[C@@H]2c2ccc(OCCO)cc2)cc1`, the z-score is 0.81 (inactive).

Take `CCOC(=O)C[C@H]1[C@H](OC(=O)c2ccc(C(=O)c3ccccc3)cc2)[C@@H](NC(=O)c2ccc3ccccc3c2)c2cc(OCCCO)ccc2N1C(=O)c1ccc2ccccc2n1`: the z-score is 0.728 (inactive).

On to `CN(C)CCCCNC(=O)[C@H]1C[C@H]2C(=O)N[C@@H](Cc3ccccc3)C(=O)N2[C@H]1c1cccc(OCCO)c1`, for which the z-score is -1.43 (inactive).

With `C=C(CC1([C@@H](NP(=O)(c2ccccc2)c2ccccc2)[C@H]2C[C@@H]2CCN(C(=O)OCC)S(=O)(=O)c2ccc(C)cc2)CC1)c1ccccc1`, the z-score was 1.28 (inactive).

As for `C=C(CCCC)/C(=C/C[C@H](OC(C)=O)c1cccc(OCCO)c1)c1cc(C(=O)OC)ccc1OC`, the z-score was 1.21 (inactive).

For the compound `C=CCNC(=O)[C@H]1[C@@H]2C(=O)O[C@@H](c3ccccc3)[C@@H](c3ccccc3)N2[C@@H](c2ccccc2OCCO)[C@]12C(=O)N(C(=O)OCCOC)c1ccccc12`, the z-score was 0.973 (inactive).

As to `O=C1OCCC/C=C\[C@H]2OC34C=CCN(Cc5ccccc5)C(=O)[C@H]3N(CCCCCO)C(=O)[C@@H]4C12` (stereo partly drawn), the z-score is -0.354 (inactive).

As to `CC(C)(C)OC(=O)CC[C@]1(C(=O)N2CCOCC2)N=C(c2ccc(OCCCO)cc2)O[C@H]1c1ccccc1CN=[N+]=[N-]`, the z-score is 0.421 (inactive).

On to `CCCC=C(CCC)[C@@H](NC(=O)c1ccco1)c1ccc(C(=O)OC)cc1`, for which the z-score is 1.11 (inactive).

Consider `COC(=O)c1c(CC[C@@H](CO)NC(=O)N[C@@H](Cc2ccccc2)Cn2cc(-c3cncn3C)nn2)oc(C(C)=O)c1C(=O)OC`, for which the z-score is -0.277 (inactive).

In the case of `COC(=O)[C@@]1(Cc2ccc(OC)cc2)[C@H]2c3cc(C(=O)N(C)C)n(Cc4ccsc4Br)c3C[C@H]2CN1C(=O)c1ccccc1`, the z-score is 0.814 (inactive).

As for `C=CCC(OC(C)=O)[C@@H]1[C@@H](N(Cc2ccc(-c3ccccc3)cc2)C(=O)c2ccc(-c3ccccc3)cc2)c2cc(OCCCO)ccc2N1C(=O)c1ccc2ccccc2n1` (stereo partly drawn), the z-score is -0.033 (inactive).

In the case of `O=C1c2ccccc2[C@](Cc2ccccc2I)(C(=O)O)[C@H](c2ccc(CO)cc2)N1Cc1ccccc1`, the z-score was -0.656 (inactive).

Consider `COCC(=C=CC[C@@H](O)c1cccc(OCCO)c1)C[C@@H](O)COCc1ccccc1`, for which the z-score was -2.47 (inactive).

Take `C[N+](C)(C)CCCCCCNC(=O)[C@@H]1C[C@@H]2C(=O)N[C@@H](Cc3ccccc3)C(=O)N2[C@@H]1c1ccc(O)cc1`: the z-score was 0.0311 (inactive).

As for `COCCOC(=O)N1C(=O)[C@@]2(c3ccccc31)[C@H](c1ccc(OCCO)cc1)N1[C@H](c3ccccc3)[C@H](c3ccccc3)OC(=O)[C@H]1[C@@H]2C(=O)N1CCN(c2ncccn2)CC1`, the z-score was 1.56 (inactive).

In the case of `COCCOC(=O)N1C(=O)[C@@]2(c3cc(C#CCCO)ccc31)[C@H](c1ccccc1OCCO)N1[C@H](c3ccccc3)[C@H](c3ccccc3)OC(=O)[C@H]1[C@@H]2C(=O)N1CCc2cc(OC)c(OC)cc2C1`, the z-score was 1.12 (inactive).

Take `C=CCC(OC(C)=O)[C@@H]1[C@@H](N(Cc2cc3ccccc3o2)C(=O)Cc2ccc(OC)cc2)c2cc(OCCCO)ccc2N1C(=O)Cc1ccc(OC)cc1` (stereo partly drawn): the z-score was 0.336 (inactive).

Take `CC(C)C[C@H]1NC(=O)[C@@]23C(=O)N[C@@H](Cc4ccccc4)C2[C@H](C)[C@@]2(C)O[C@H]2C3/C=C/C/C=C\CNC(=O)[C@@H]2CCCN2C1=O` (stereo partly drawn): the z-score is -0.234 (inactive).

For `COCCOC(=O)N1C(=O)[C@@]2(c3cc(C#CCC(C(=O)OC)C(=O)OC)ccc31)[C@H](c1ccc(OCCO)cc1)N1[C@H](c3ccccc3)[C@H](c3ccccc3)OC(=O)[C@H]1[C@@H]2C(=O)N1CCCCCCC1`, the z-score is 0.901 (inactive).

`COCC(=C=CC[C@@H](O)c1ccc(OCCO)cc1)C[C@@H](O)COCc1ccccc1`: the z-score was -0.756 (inactive).

As for `COC(=O)[C@@H]1N=C(c2ccc(OCCCO)cc2)O[C@@H]1c1ccccc1CN=[N+]=[N-]`, the z-score is 1.33 (inactive).
